Data published in PubChem BioAssay (EPA / NIEHS).
Active and inactive are the calls of the source. The calls were made as follows: active = hit-call score of the fitted dose curve at least 0.9, where 1 is the maximum; inactive = score below 0.9.

Tests used:
[1] = read-out: Human Leukocyte Antigen - DR isotype (HLADR), HLA-DRA (gene 3122); assay: BSK_BE3C_HLADR: BioMAP Diversity Plus: BE3C Assay for Human Leukocyte Antigen - DR isotype (HLADR) Biomarker Activity (AID 2283032); details: primary human bronchial epithelial cells; actives raise or lower the signal
Outline: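 BioMAP BE3C format: human bronchial epithelium, 24 h compound treatment, ELISA detection of HLA-DR, with bidirectional analysis relative to DMSO.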

[2] = read-out: Vascular cell adhesion molecule 1 (VCAM1), VCAM1 (gene 7412); assay: BSK_4H_VCAM1: BioMAP Diversity Plus: 4H Assay for Vascular cell adhesion molecule 1 (VCAM1) Biomarker Activity (AID 2283033); details: primary human endothelial cells (HUVEC); actives raise or lower the signal
Outline: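 In this human endothelial (HUVEC) system, biomarker ELISA was run 24 h after compound addition, and total protein in parallel wells was assessed by SRB at 560 nm; DMSO served as negative control.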

[3] = read-out: Interferon-gamma inducible Protein 10 (IP10), CXCL10 (gene 3627); assay: BSK_BE3C_IP10: BioMAP Diversity Plus: BE3C Assay for Interferon-gamma inducible Protein 10 (IP10) Biomarker Activity (AID 2283034); details: primary human bronchial epithelial cells; actives raise or lower the signal
Outline: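 BE3C cells (human bronchial epithelial, primary); 24 h exposure; ELISA for IP-10; DMSO-referenced bidirectional fit.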

[4] = read-out: Monokine induced gamma interferon (MIG), CXCL9 (gene 4283); assay: BSK_BE3C_MIG: BioMAP Diversity Plus: BE3C Assay for Monokine induced gamma interferon (MIG) Biomarker Activity (AID 2283035); details: primary human bronchial epithelial cells; actives raise or lower the signal
Outline: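 Dose cells (human primary bronchial epithelial), incubate 24 h, quantify MIG by ELISA, then fit concentration–response in both directions relative to DMSO control.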

[5] = read-out: Transforming growth factor beta 1 (TGFb1), TGFB1 (gene 7040); assay: BSK_BE3C_TGFb1: BioMAP Diversity Plus: BE3C Assay for Transforming growth factor beta 1 (TGFb1) Biomarker Activity (AID 2283036); details: primary human bronchial epithelial cells; actives raise or lower the signal
Outline: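 TGF-b1 measured via ELISA, 24 h after chemical dosing of human bronchial epithelial cells (BE3C). Overt cytotoxicity assessed in parallel by SRB (0.1%, TCA-fixed, 560 nm); analysis bidirectional relative to DMSO.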

[6] = read-out: Plasminogen activator inhibitor-1 (PAI1), SERPINE1 (gene 5054); assay: BSK_BE3C_PAI1: BioMAP Diversity Plus: BE3C Assay for Plasminogen activator inhibitor-1 (PAI1) Biomarker Activity (AID 2283037); details: primary human bronchial epithelial cells; actives raise or lower the signal
Outline: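 In this multiplexed primary-cell system, bronchial epithelial cells receive test chemical and are sampled at 24 h. PAI-1 is read by ELISA, with DMSO serving as negative control for bidirectional fitting.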

[7] = read-out: urokinase plasminogen activator (uPA), PLAU (gene 5328); assay: BSK_BE3C_uPA: BioMAP Diversity Plus: BE3C Assay for urokinase plasminogen activator (uPA) Biomarker Activity (AID 2283038); details: primary human bronchial epithelial cells; actives raise or lower the signal
Outline: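 Using confluent primary human lung bronchial epithelial cultures, we dosed chemicals, waited 24 h, then ran a uPA ELISA, fitting bidirectionally against DMSO.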

[8] = read-out: Urokinase-type plasminogen activator receptor (uPAR), PLAUR (gene 5329); assay: BSK_BE3C_uPAR: BioMAP Diversity Plus: BE3C Assay for Urokinase-type plasminogen activator receptor (uPAR) Biomarker Activity (AID 2283039); details: primary human bronchial epithelial cells; actives raise or lower the signal
Outline: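 Chemically treated human bronchial epithelial cells (lung primary) are assayed for uPAR by ELISA after 24 h, with data fitted in both directions using DMSO as negative control.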

[9] = read-out: Interleukin-6 (IL6), IL6 (gene 3569); assay: BSK_CASM3C_IL6: BioMAP Diversity Plus: CASM3C Assay for Interleukin-6 (IL6) Biomarker Activity for (AID 2283040); details: primary human coronary artery smooth muscle cells; actives raise or lower the signal
[10] = read-out: Tissue plasminogen activator (tPA), PLAT (gene 5327); assay: BSK_BE3C_tPA: BioMAP Diversity Plus: BE3C Assay for Tissue plasminogen activator (tPA) Biomarker Activity (AID 2283041); details: primary human bronchial epithelial cells; actives raise or lower the signal
Outline: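 Using human lung primary bronchial epithelial cells, tPA was measured by ELISA 24 h after dosing; data fitted relative to DMSO.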

[11] = read-out: Interleukin-8 (IL8), CXCL8 (gene 3576); assay: BSK_CASM3C_IL8: BioMAP Diversity Plus: CASM3C Assay for Interleukin-8 (IL8) Biomarker Activity (AID 2283042); details: primary human coronary artery smooth muscle cells; actives raise or lower the signal;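 also: IL-8 protein level quantified by ELISA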
[12] = read-out: Human Leukocyte Antigen - DR isotype (HLADR), HLA-DRA (gene 3122); assay: BSK_CASM3C_HLADR: BioMAP Diversity Plus: CASM3C Assay for Human Leukocyte Antigen - DR isotype (HLADR) Biomarker Activity (AID 2283043); details: primary human coronary artery smooth muscle cells; actives raise or lower the signal;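 also: cell-surface HLA-DR protein level quantified by ELISA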
[13] = read-out: Macrophage colony-stimulating factor (MCSF), CSF1 (gene 1435); assay: BSK_CASM3C_MCSF: BioMAP Diversity Plus: CASM3C Assay for Macrophage colony-stimulating factor (MCSF) Biomarker Activity (AID 2283044); details: primary human coronary artery smooth muscle cells; actives raise or lower the signal;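 also: M-CSF protein amount quantified by ELISA after 24 h exposure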
[14] = read-out: Low-density lipoprotein receptor (LDLR), LDLR (gene 3949); assay: BSK_CASM3C_LDLR: BioMAP Diversity Plus: CASM3C Assay for Low-density lipoprotein receptor (LDLR) Biomarker Activity (AID 2283045); details: primary human coronary artery smooth muscle cells; actives raise or lower the signal;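 also: LDLR protein level on the cell surface quantified by ELISA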
[15] = read-out: Monocyte Chemoattractant Protein-1 (MCP1), CCL2 (gene 6347); assay: BSK_CASM3C_MCP1: BioMAP Diversity Plus: CASM3C Assay for Monocyte Chemoattractant Protein-1 (MCP1) Biomarker Activity (AID 2283046); details: primary human coronary artery smooth muscle cells; actives raise or lower the signal;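 also: MCP-1 level quantified by ELISA 24 h after dosing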
[16] = BSK_CASM3C_Proliferation: Cell Proliferation Assessment in the BioMAP Diversity Plus: CASM3C Assay (AID 2283047); details: primary human coronary artery smooth muscle cells;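 also: sulforhodamine B total protein stain as relative cell number at 560 nm; sub-confluent cells exposed 48 h before staining; fitted both ways against DMSO so gain or loss of cell number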
[17] = read-out: Monokine induced gamma interferon (MIG), CXCL9 (gene 4283); assay: BSK_CASM3C_MIG: BioMAP Diversity Plus: CASM3C Assay for Monokine induced gamma interferon (MIG) Biomarker Activity (AID 2283048); details: primary human coronary artery smooth muscle cells; actives raise or lower the signal;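 also: MIG protein level measured by ELISA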
[18] = read-out: serum amyloid A (SAA), SAA1 (gene 6288); assay: BSK_CASM3C_SAA: BioMAP Diversity Plus: CASM3C Assay for serum amyloid A (SAA) Biomarker Activity (AID 2283049); details: primary human coronary artery smooth muscle cells; actives raise or lower the signal;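 also: SAA protein level quantified by ELISA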
[19] = BSK_CASM3C_SRB: Viability Assessment in the BioMAP Diversity Plus: CASM3C Assay (AID 2283050); details: primary human coronary artery smooth muscle cells;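 also: total protein by SRB staining as cytotoxicity measure in parallel cultures; cells exposed to compound for 24 h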
[20] = read-out: Thrombomodulin, THBD (gene 7056); assay: BSK_CASM3C_Thrombomodulin: BioMAP Diversity Plus: CASM3C Assay for Thrombomodulin Biomarker Activity (AID 2283051); details: primary human coronary artery smooth muscle cells; actives raise or lower the signal;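 also: thrombomodulin protein level measured by ELISA 24 h after dosing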

Measured: AC50

C1CCC(SSC2CCCCC2)CC1
active: [2] 20 µM | [12] 30.5 µM | [15] 31.5 µM | [16] 34.1 µM | [20] 14.8 µM
inactive: all other assays above

CCCCC(CC)COC(=O)CC(C(=O)OCC(CC)CCCC)S(=O)(=O)O (centres undefined)
active: [1] 7.52 µM | [2] 34.5 µM | [3] 7.16 µM | [4] 8.91 µM | [5] 6.71 µM | [6] 11.5 µM | [7] 11.1 µM | [8] 11.9 µM | [10] 11.6 µM
inactive: all other assays above

CC(C)(C)c1cc(O)c(C(C)(C)C)cc1O
active: [2] 6.44 µM | [10] 15.7 µM | [20] 4.92 µM
inactive: all other assays above

OC[C@@H](O)[C@@H](O)[C@H](O)[C@H](O)CO
inactive: all assays above

Cc1ccc(C(C)C)c(O)c1
not listed: [18]
inactive: all other assays above

Oc1ccc2ccccc2c1N=Nc1ccccc1
active: [2] 0.386 µM | [7] 2.47 µM | [20] 1.36 µM
inactive: all other assays above

c1cc(-c2ccncc2)ccn1
inactive: all assays above

Nc1nc(N)c2nc(CNc3ccc(C(=O)N[C@@H](CCC(=O)O)C(=O)O)cc3)cnc2n1
inactive: all assays above

Cc1nc(-c2ccc3c(c2)CCN(CCC2CCC(NC(=O)/C=C/c4ccc(F)cc4)CC2)CC3)no1 (centres undefined)
active: [1] 12.8 µM | [2] 9.3 µM | [3] 15 µM | [4] 13.5 µM | [7] 9.94 µM | [12] 9.3 µM | [15] 13.8 µM | [16] 5.83 µM | [17] 11.7 µM | [18] 9.3 µM | [19] 9.3 µM
inactive: [5] | [6] | [8] | [9] | [10] | [11] | [13] | [14] | [20]

COC(=O)c1ccc(O)cc1
not listed: [9]
inactive: all other assays above

C[C@]12C=CC(=O)C=C1CC[C@@H]1[C@@H]2C(=O)C[C@@]2(C)[C@H]1CC[C@]2(O)C(=O)CO
active: [9] 0.704 µM | [11] 0.184 µM | [13] 0.243 µM | [15] 0.242 µM | [18] 0.699 µM
not listed: [19]
inactive: all other assays above

CNCc1cc(F)ccc1Oc1ccc(Cl)c(Cl)c1
active: [1] 27.9 µM | [14] 13.8 µM | [16] 22 µM
inactive: all other assays above

CCCCCCC(=O)OCC
inactive: all assays above

Cc1ccc2ncccc2c1
inactive: all assays above

CN1CCN(Cc2cc(-c3ccc4[nH]c(=O)oc4c3)co2)[C@@H](c2ccc(F)cc2)C1
active: [10] 3.27 µM | [15] 0.736 µM | [16] 12.3 µM
inactive: all other assays above

Cc1c(C(=O)O)c(O)cc2c1C(=O)c1c(O)c([C@@H]3O[C@H](CO)[C@@H](O)[C@H](O)[C@H]3O)c(O)c(O)c1C2=O
inactive: all assays above

O=c1c(O)c(-c2ccc(O)c(O)c2)oc2cc(O)cc(O)c12
active: [1] 20 µM | [2] 26.9 µM | [9] 8.19 µM | [11] 11.6 µM | [13] 6.34 µM | [14] 4.11 µM | [15] 9.09 µM | [16] 9.64 µM | [17] 20 µM | [19] 14.2 µM
inactive: [3] | [4] | [5] | [6] | [7] | [8] | [10] | [18] | [20]

COc1cc(S(=O)(=O)O)c(C)cc1N=Nc1c(O)ccc2cc(S(=O)(=O)O)ccc12
inactive: all assays above

CNC(=O)[C@H]1O[C@@H](n2cnc3c(NCc4cc(Cl)ccc4OCc4cc(C)no4)ncnc32)[C@H](O)[C@@H]1N
inactive: all assays above

Cc1ccc(C)c(C)c1
inactive: all assays above

CC(CO)OC(C)CO (centres undefined) (tested in a mixture with another compound)
inactive: all assays above

O=[N+]([O-])C(CO)(CO)CO
inactive: all assays above

COCCOCCOC
inactive: all assays above

Nc1ccc2c(c1)C(=O)c1ccccc1C2=O
active: [16] 14.3 µM
not listed: [15]
inactive: all other assays above

Cc1ccc(C)c(O)c1C
inactive: all assays above

CCCCCCCC=O
inactive: all assays above

CCCCCCCCCCCC(=O)OC
inactive: all assays above

Clc1cc(Cl)c(Cl)cc1Cl
inactive: all assays above

CCCCCCCCCCCCCCCCCC(=O)O
active: [16] 8.81 µM
not listed: [19]
inactive: all other assays above

Cc1ccc(Cl)cc1
inactive: all assays above

CC1=C(/C=C/C(C)=C/C=C/C(C)=C/CO)C(C)(C)CCC1
active: [1] 18 µM | [2] 31.1 µM | [16] 20.9 µM | [20] 12.2 µM
inactive: all other assays above

CN1CCCC1=O
inactive: all assays above
